# BLM inh: inhibitors of human Bloom syndrome helicase BLM; P54132; recombinant BLM DNA unwinding, fluorescence dequenching; Potency, µM (top dose mostly 56.1 µM), most hits filed as inhibitors; 350,000 tested, 0.2% active; AID 2528; also: nearly all actives have a fitted effect of over 35% in size
# TDP1 block: TDP1 (human) enzyme inhibition; AID 485290; Potency, µM (top dose mostly 130 µM), most hits filed as inhibitors; Q9NUW8; recombinant TDP1, AlphaScreen DNA substrate cleavage; 350,000 tested, 0.28% active; also: nearly all actives have a fitted effect of over 40% in size
# Target sequence (Q9NUW8 whole entry, looked up): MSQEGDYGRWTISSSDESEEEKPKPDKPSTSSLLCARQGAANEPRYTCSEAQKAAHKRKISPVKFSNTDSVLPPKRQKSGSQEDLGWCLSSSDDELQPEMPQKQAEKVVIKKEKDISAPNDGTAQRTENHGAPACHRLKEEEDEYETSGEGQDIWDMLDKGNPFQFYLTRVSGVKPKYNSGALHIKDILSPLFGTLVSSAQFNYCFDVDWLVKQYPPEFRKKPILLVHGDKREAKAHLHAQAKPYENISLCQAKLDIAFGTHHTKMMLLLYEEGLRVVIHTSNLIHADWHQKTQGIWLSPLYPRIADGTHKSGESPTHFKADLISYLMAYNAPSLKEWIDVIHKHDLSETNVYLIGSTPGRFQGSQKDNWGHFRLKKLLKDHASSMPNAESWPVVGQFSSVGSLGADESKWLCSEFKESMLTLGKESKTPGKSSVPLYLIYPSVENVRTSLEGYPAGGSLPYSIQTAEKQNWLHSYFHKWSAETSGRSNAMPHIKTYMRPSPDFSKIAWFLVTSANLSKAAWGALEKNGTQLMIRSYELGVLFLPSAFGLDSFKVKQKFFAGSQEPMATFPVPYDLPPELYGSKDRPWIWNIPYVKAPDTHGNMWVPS
#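 Compounds were preincubated with Tdp1 (1 nM final) for 15 min at room temperature before substrate (15 nM final) started a 5 min reaction; beads (10 ug/ml final) were then added for 10 min before AlphaScreen detection.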
# KAT2A inh: GCN5L2 (KAT2A) acetyltransferase inhibition | Q92830 | GCN5L2 HAT assay, ThioGlo1 CoA-SH fluorescence | Potency, µM (highest dose often 58.9 µM), hits mostly inhibitors | 390,000 tested, 0.21% active | AID 504327
#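 GCN5L2 (20nM final) in 50mM HEPES, 0.1mM EDTA pH 7.5, 0.01% Tween-20 was preincubated 15 min at room temperature with compound, then given ThioGlo1 (50uM), H3(1-25) peptide (75uM) and acetyl-CoA (70uM); CoA-thiol fluorescence (Ex340/Em540) was read at 0 and 20 min.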
# RECQ1 helicase: inhibitors of human RECQ1 DNA helicase; P46063; Potency, µM (highest dose often 57.3 µM), most hits filed as inhibitors; RECQ1 DNA unwinding, red fluorescence kinetic read; 240,000 tested, 0.54% active; also: nearly all actives have a fitted effect of over 30% in size
#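 RECQ1T1 50 nM; forked duplex (20 bp + 30-nt ss tails) 200 nM, ATP 2 mM final; pH 8.0, 2 mM MgCl2, 2.5 ug/ml poly(dI-dC); 15 min compound preincubation; discontinuous kinetic read over 2 h at RT.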
# APE1 inh: APE1 (human) endonuclease inhibition. recombinant APE1, TAMRA/BHQ-2 abasic DNA cleavage fluorescence. Potency, µM (top dose mostly 65.8 µM), most hits filed as inhibitors. 350,000 tested, 0.35% active; also: nearly all actives have a fitted effect of over 55% in size
#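 Step 1: APE1 (0.75 nM) with compound, 15 min RT. Step 2: add 50 nM fluorophore/quencher THF duplex. Step 3: three fluorescence reads 60 s apart (525/598 nm); read 3 minus read 1 = reaction progress.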
# Hits are given with their value; n = inactive; u = inconclusive; x = not tested or not shown; ! = not active in a repeat; [ ] = remark or other dose. Rows were chosen to be rich in hits. Some 0.87% of all compounds tested hit in one or more screens of this group. Calls follow the shape of the dose curve; as a rule, active = well fitted curve in the direction sought with a large enough effect; inconclusive = small, poorly fitted or top-dose-only effect, or another doubt; inactive = no such curve, though single readings can be large; an effect the other way counts as inactive or inconclusive.
SMILES,BLM inh,TDP1 block,KAT2A inh,RECQ1 helicase,APE1 inh
C=CC[C@@](C(C)=O)(C(=O)OC)C(NC(=O)OC(C)(C)C)c1ccccc1 (some centres not stated),n,n,x,n,n
CCOC(=O)CN1C(=O)N[C@H](c2ccc(Br)cc2)C(C(C)=O)=C1C,n,n,n,n,32µM
O=c1n(CCCN2CCN(c3cccc(Cl)c3)CC2)nc2ccccn12,n,n,11µM!,n,n
Cc1c(C)c2c(OCC(=O)N3CCC(C(N)=O)CC3)cc3c(c2oc1=O)CCC(C)(C)O3,n,x,u,x,n
O=C(Nc1ccc2nc(SCC(=O)N3CCCC3)sc2c1)c1ccccc1F,n,n,n,x,x
Cc1ccc(S(=O)(=O)/N=C2/NC(=O)/C(=C/c3cccnc3)S2)cc1,n,n,n,n,n
O=C(O)CCc1cc(F)c(S(=O)(=O)N2CCN(S(=O)(=O)c3ccc4c(c3)OCCO4)CC2)cc1F,x,n,x,x,x
O=S(=O)(c1ccc2c(c1)CCC2)N1CCNCC1,x,n,n,x,n
CN(C)CCCNc1c2ccccc2nc2ccccc12,n,x,n,x,9.5µM
CC(=O)Oc1cc(OC(C)=O)c2c(c1)OC(c1ccc(OC(C)=O)c(OC(C)=O)c1)C(OC(C)=O)C2 (configuration not stated),n,n,n,n,n
CC(C)=CCCC1(C)C=Cc2c(O)c3c(c(CC=C(C)C)c2O1)OC12C(=CCCC1C(C)(C)O[C@@]2(C/C=C(\C)C(=O)O)C(=O)O)C3=O (some centres not stated),n,n,35µM,n,n
O=C(Nc1cccc(Cl)c1)OCC#CCCl,28µM,n,u,28µM,1.6µM
CS(=O)(=O)/C=C/c1nc(Nc2cc(F)cc(F)c2)c2ncn(CC(F)F)c2n1,x,n,x,x,x
O=c1oc2cc(OCc3ccc([N+](=O)[O-])cc3)ccc2c2c1CCCC2,n,n,n,n,n
C[C@@H]1C(NC(=O)c2ccccc2)CC2CC1C2(C)C (some centres not stated),n,10µM,n,x,n
O=C(NCCc1ccccc1)c1c2c(nc3ccccc13)C(=O)N(C1CCCCC1)C2,n,n,n,x,x
Cn1nc(-c2ccc(F)cc2)nc2c(=O)n(C)c(=O)nc1-2,x,n,x,x,x
FC(F)(F)c1ccccc1-c1nc(N2CCOCC2)c2ccccc2n1,n,x,u,n,25µM
Cc1ccc(NC(=O)CN2C(=O)S/C(=C\c3cc(Cl)c(OCC(=O)O)c(Cl)c3)C2=O)cc1,u,x,n,x,7.52µM
CN(Cc1ccco1)c1ccnc(-c2ccoc2)n1,n,3.5µM,u,n,n
S=C1NC=NC2N=CNC12 (configuration not stated),n,14µM,u,n,n
O=C(OCCN1CCOCC1)c1cccnc1,n,n,1.1µM!,n,n
Cn1c2c(c(=O)n(C)c1=O)C(c1ccccc1Cl)CC(=O)N2 (configuration not stated),n,n,n,n,n
COc1ccc(-c2nn(-c3ccccc3)cc2C(=O)Nc2cccc(C(=O)O)c2)cc1[N+](=O)[O-],n,22µM,n,x,u
COc1ccc(/C=C2\SC(=O)N(CC(=O)Nc3ccc(O)cc3)C2=O)cc1OC,n,x,n,x,n
SMILES,BLM inh,TDP1 block,KAT2A inh,RECQ1 helicase,APE1 inh
CCOC(=O)C1(CC2CC2)CCN(Cc2cn[nH]c2-c2ccccc2)CC1,n,n,n,n,n
COC(=O)C1CCN(C(=O)c2cc(-c3ccco3)nc3ccccc23)CC1,x,x,8.9µM,x,u
COc1ccc(NC(=O)CN2C(=O)S/C(=C/c3cccn3-c3ccc(C(=O)O)cc3)C2=O)cc1,u,20µM,u,x,1.68µM
CC(C)C(NC(=O)c1ccc(F)cc1)C(=O)N1CCN(C(=O)c2ccco2)CC1 (configuration not stated),x,n,n,x,n
O=C(COC(=O)/C=C/c1ccco1)NC1CCCCC1,x,50.1µM,n,x,u
Cc1ccc(-c2cc(C(=O)N3CCOCC3)c3ccccc3n2)o1,x,n,22µM,x,n
CO/N=C(\C(=O)N[C@@H]1C(=O)N2C(C(=O)O)=C(COC(C)=O)CS[C@H]12)c1csc(N)n1,n,n,n,n,n
O=C(c1ccc2ncsc2c1)N1CCCCC1,n,n,n,x,n
CC[C@]12c3[nH]c4cc(CCC(=O)N(C)C)ccc4c3CCN1C(=O)[C@@H](CC(=O)NCCCOC)C[C@@H]2C(=O)N1CCN(C(=O)C2CC2)CC1,x,n,n,x,21µM
O=[N+]([O-])c1cccc(-c2nnc3ccc4ccccc4n23)c1,n,x,n,u,13µM
CC(CS(=O)(=O)c1ccc2c(c1)NC(=O)CS2)C(=O)NCc1ccccc1Cl (configuration not stated),n,8.91µM,n,x,u
COC(=O)/C(C(C)=O)=C(/C=C/C=C/N(C)C)N(C)C,n,n,n,n,n
Cc1cccc(OCC(=O)NCc2n[nH]c(=O)c3ccccc23)c1,x,x,n,x,n
COC/C=C/C1=CC2=CC(=O)C(C)(OC(=O)c3cnc4ccccc4n3)C(=O)C2=CN1c1ccc(CO)cc1 (configuration not stated),13µM!,x,u,n[11.5 µM],11µM!
Cc1cc(/C=C2\SC(=S)NC2=O)c(C)n1-c1ccccc1,n,n,n,n,n
Cc1nn(Cc2ccc(F)cc2)c(C)c1NC(=O)c1cc2ncc(Br)cn2n1,n,32µM,n,n,n
CCc1cc2c(s1)c1cnn(Cc3ccccc3F)c(=O)c1n2C,x,n,x,x,x
Cc1cccc(N(CC(=O)NCCSCc2ccccc2)S(=O)(=O)c2ccccc2)c1C,n,x,n,x,x
CCOc1c2ccc(C(=O)NCc3ccco3)cc2nn1CCOC,n,n,28µM,n,n
Cc1cc(C)nc(-n2nc(C)c3c2N(Cc2ccccc2F)C(=O)CC3c2ccc(Cl)cc2)n1 (configuration not stated),n,n,n,x,x
O=C1CN(C(=O)/C=C/c2ccco2)c2ccccc2N1,n,45µM,n,n,u
COCCN1Cc2cccc(C(=O)Nc3ccc(Cl)cc3Cl)c2C1=O,n,n,n,x,x
S=c1nc[nH]c2nc[nH]c12,n,32µM,u,n,n
O=C1C(=O)c2ccc(-c3ccccc3)cc2-c2ccccc21,8.9µM,n,n,n,n
O=[N+]([O-])c1cccc(-c2nnc3cccc(Cl)n23)c1,n,x,n,x,n
SMILES,BLM inh,TDP1 block,KAT2A inh,RECQ1 helicase,APE1 inh
CCCCn1c(C)cc2c(c1=O)C1O[C@](c3ccc(OC)cc3)(Cc3cc(OC)c(OC)cc31)O2,n[12.4 µM],x,n[12.7 µM],x,4.3µM
CC(C)CS(=O)(=O)c1oc(-c2ccc(F)cc2)nc1S(=O)(=O)c1ccccc1,n,n,n,x,x
Cc1[nH]n(-c2ccccc2)c(=S)c1C=Nc1ccc([N+](=O)[O-])cc1,n,n,7.9µM,n,n
COC(=O)c1c(-c2cccs2)csc1NC(=O)c1cc(OC)c(OC)c(OC)c1,n,n,25.1µM,x,x
Cc1cccc(Cn2cnc3c(cnn3C(C)(C)C)c2=O)c1F,x,x,x,x,n
CC(C)N1C(=O)S/C(=C/c2ccccc2OCc2ccc(C(=O)O)cc2)C1=O,n,n,n,n,n
